Most compounds without a hit are left out; they make up all but 19% or so of the library.
KB-V1 MDR tox – qHTS assay for MDR1-selective chemotherapeutics: Primary screen using the drug-selected MDR subline cells KB-V1 | KB-V1 MDR cells viability, CellTiter-Glo, 72 h | actives 3.4% (n = 400,000) | Potency, µM (series often up to 46.1 µM), hits mostly cytotoxic; note: nearly all actives have a fitted effect of over 60% in size
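KB-V1, DMEM (no phenol red) + 10% FBS; cpd pin-transferred, titration series; 72 h, 37 degrees C; CellTiter-Glo, luminescence. Data normalized, curve-fit.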
DT40 TDP1 CPT – qHTS for Inhibitors of human tyrosyl-DNA phosphodiesterase 1 (TDP1): qHTS in cells in presence of CPT; chicken DT40 Tdp1-/-;hTDP1 cells + 20 nM CPT, ATP luminescence, 48 h; Potency, µM (top dose mostly 46.2 µM), inactives show top-dose activity change, negative = growth inhibition, hits mostly inhibitors; actives 12% (n = 420,000); AID 686979, 2013; note: nearly all actives have a fitted effect of over 55% in size
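Chicken DT40 Tdp1-/- cells complemented with human TDP1, 400 cells/well, exposed to compounds plus 20 nM camptothecin for at least 48 h at 37 C; viability read as ATP content by CellTiter-Glo luminescence.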
KB-3-1 tox – qHTS assay for MDR1-selective chemotherapeutics: Primary screen using the parental adenocarcinoma cell KB-3-1; AID 1347075, 2019; Potency, µM (top dose mostly 46.1 µM), actives largely listed as cytotoxic; actives 1.4% (n = 400,000); KB-3-1 viability, CellTiter-Glo ATP luminescence, 72 h; note: nearly all actives have a fitted effect of over 60% in size
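Here the drug-naive KB-3-1 line serves as comparator for MDR sub-line selectivity; cells received compound titrations, 72 h at 37 °C, then CellTiter-Glo readout.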
TDP1 cell noCPT – qHTS for Inhibitors of human tyrosyl-DNA phosphodiesterase 1 (TDP1): qHTS in cells in absence of CPT; DT40 Tdp1-/- hTDP1 cells, no CPT, ATP luminescence, 48 h; Potency, µM (titrated, usually from 46.2 µM), for the others: at the highest dose activity change, negative = growth inhibition, usual class: inhibitors; actives 15% (n = 420,000); note: nearly all actives have a fitted effect of over 55% in size
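DT40 Tdp1-/-;hTDP1 cells, no CPT (DMSO vehicle only), 400 cells/well; compounds pin-transferred; ≥48 hr, 37 °C; CellTiter-Glo 30 min RT dark, luminescence read.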
HT1080NT lethal – qHTS for induction of synthetic lethality in tumor cells producing 2HG: qHTS for the HT-1080-NT fibrosarcoma cell line; HT-1080-NT fibrosarcoma viability, CellTiter-Glo ATP luminescence, 48 h; Potency, µM (series often up to 46.1 µM), for inactives: top-dose activity, negative = less viability, hits mostly cytotoxic; actives 1.6% (n = 360,000);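 note: NT is the 2HG producing partner of a matched IDH1 knockdown line; 0% = DMSO-treated cells and -100% = media-only wells without cells; nearly all actives have a fitted effect of over 55% in size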
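Toxicity toward the 2HG-producing NT line was scored as %Activity, normalised to DMSO and no-cell wells, from CellTiter-Glo luminescence after 48 hours' treatment.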
HT1080 IDH1KD tx – qHTS for induction of synthetic lethality in tumor cells producing 2HG: qHTS for the HT-1080-IDH1KD cell line | HT-1080 IDH1 knockdown viability, ATP luminescence, 48 h | Potency, µM (top dose mostly 46.1 µM), inactives show at the top dose activity, negative = toxicity, actives largely listed as cytotoxic | actives 2% (n = 360,000) | AID 686971, 2013;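 note: 0% = DMSO wells and -100% = cell-free medium wells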
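IDH1KD HT-1080 cells, 750/well, RPMI + 5% FBS; compound pinned after 2 h settling; 48 h, 37 °C; CellTiter-Glo luminescence; % activity normalised to DMSO and no-cell wells; curves fitted, classed by r2 and efficacy.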
The depositor's hits bear a star; i = inactive; ? = inconclusive; nt = no result given; ! = repeats disagree. Calls come from the whole dose curve; as a rule, active = well fitted curve in the direction sought with a large enough effect; inconclusive = small, poorly fitted or top-dose-only effect, or another doubt; inactive = no such curve, though single readings can be large; an effect the other way counts as inactive or inconclusive. Unless noted, % is set by controls: 0 for no effect and ±100 for the full control effect; potency is the fitted concentration of half-maximal effect.

SMILES	KB-V1 MDR tox	DT40 TDP1 CPT	KB-3-1 tox	TDP1 cell noCPT	HT1080NT lethal	HT1080 IDH1KD tx
CCCCCCCCCCCCN1[C@@H](CC(=O)OC)c2cc(C(F)(F)F)ccc2S1(=O)=O	i	?	i	12.6µM*	6.5%	7.3%
CCC(=O)N1CCC2(CC1)Oc1ccc(F)cc1C(=O)C21CC(c2ccc(Cl)cc2)=NO1 (stereo unspecified)	i	?	?	25.9µM*	-5.0%	-3.5%
COc1ccccc1C(=O)NCCC(=O)Nc1cccc(S(=O)(=O)N2CCCC2)c1	i	-26.3%	i	?	0.2%	7.3%
CCC(c1nnnn1-c1ccc2c(c1)OCCO2)N1CCN(c2ccccc2)CC1 (stereo unspecified)	i	?	?	?	0.7%	-8.1%
COC(=O)C1(Cc2ccc(O)c(CC3OC3(C)C)c2)OC(=O)C(O)=C1c1ccc(O)cc1 (stereo unspecified)	?	19.2%	?	-9.5%	-1.0%	6.6%
COCCCNc1nc2c(c(=O)n(Cc3cccc(Br)c3)c(=O)n2C)n1C	i	-29.9%	i	?	-1.6%	-28.1%
CCOC(=O)N1CCC(NC(=O)c2cc3c(=O)n(C)c4ccccc4c3n2C)CC1	i	20.6µM*	i	?	0.6%	0.6%
CCOC(=O)c1ccc(COC(=O)c2ccc3c(c2)-c2ccccc2C3=O)cc1	14.6µM*	-9.9%	i	?	7.2%	8.5%
CCOc1cc(NC(=O)c2ccccc2C)c(OCC)cc1NC(=O)C1=Cc2ccccc2OC1	i	7.31µM*	i	5.8µM*	-3.5%	8.9%
COc1ccc(CNC(=O)Cn2c(=O)oc3cc(S(=O)(=O)N4CCC(C)CC4)ccc32)cc1	i	8.2µM*	i	8.2µM*	nt	nt
COc1ccc(CCNC(=O)CSc2nnc3ccc(-c4ccccn4)nn23)cc1OC	i	1.4%	i	?	13.0%	3.2%
Cc1ccccc1Nc1scc(-c2ccc(Cl)cc2)[n+]1-c1ccccc1C	i	18.4µM*	9.2µM*	23.1µM*	-4.5%	-3.8%
O=C(O)CCn1c(-c2ccccn2)nc2ccccc21	?	29.4%	i	-0.6%	2.8%	-4.0%
O=C1CN(C(=O)c2ccccc2)C(c2ccccc2)c2cc(Cl)ccc2N1 (stereo unspecified)	i	5.1%	i	?	-8.3%	-20.0%
Cc1c(Br)c([N+](=O)[O-])nn1CC(=O)N1CCc2ccccc21	i	4.5%	i	0.7%	-7.5%	0.3%
CCc1ccc(C2c3c(-c4ccccc4O)n[nH]c3C(=O)N2Cc2cccnc2)cc1 (stereo unspecified)	?	16.4µM*	i	?	nt	nt
CC1=[N+](C)c2ccc3ccccc3c2C1(C)C	?	2.59µM*	?	2.31µM*	-16.9%	-3.0%
CC(=O)OC(C)(C)C1Cc2cc3ccc(=O)oc3cc2O1 (stereo unspecified)	i	-14.1%	i	16.4%	13.3%	4.4%
COc1ccc(S(=O)(=O)N2CCN(Cc3cccc(F)c3)CC2)cc1	i	-4.1%	i	29.1µM*	?	3.2%

Source: PubChem BioAssay
